Measured values taken from PubChem BioAssay AID1159580 (chemical genetic matrix, 2015).
Hit rate of the full screen: of about 5,500 compounds, about 2,000 (36%) were called active. Another 18% or so got no clear call; they are omitted. Cut-off read from the data, not from the text of the source: active = normalized growth mostly below about 0.91 (no sharp cut-off); inconclusive = no clear call, values can overlap the other calls; inactive = mostly above about 0.92. The list shows a part of the results.

Assay: chemical genetic growth profiling, strain panel (AID 1159580);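 note: tested at 20 µM; growth read once vehicle control cultures reached saturation at 30 °C; 1 = growth at the plate median or of vehicle wells; lower values mean less growth of the strain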
Settings: growth OD

Measured: normalized growth

NC(N)=NOCC[C@H](N)C(=O)O
inactive: S. cerevisiae deletion strains, locus YJR043C, strain POL32, stronger effect = lower value 1 | S. cerevisiae deletion strains, locus YJR075W, strain HOC1, stronger effect = lower value 0.983 | S. cerevisiae deletion strains, locus YKL009W, strain mrt4, stronger effect = lower value 0.971 | S. cerevisiae deletion strains, locus YKL068W, stronger effect = lower value 0.978 | S. cerevisiae deletion strains, locus YKL085W, strain MDH1 (second series), stronger effect = lower value 0.969 | S. cerevisiae deletion strains, locus YKL085W, strain MDH1, stronger effect = lower value 0.969 | S. cerevisiae deletion strains, locus YKL160W, strain elf1, stronger effect = lower value 1.01 | S. cerevisiae deletion strains, locus YKL190W, strain CNB1, stronger effect = lower value 0.995 | S. cerevisiae deletion strains, locus YKR001C, strain vps1, stronger effect = lower value 1 | S. cerevisiae deletion strains, locus YKR026C, strain gcn3, stronger effect = lower value 1.01 | S. cerevisiae deletion strains, locus YKR091W, strain srl3, stronger effect = lower value 1.01 | S. cerevisiae deletion strains, locus YLL001W, strain dnm1, stronger effect = lower value 1.01 | S. cerevisiae deletion strains, locus YLL026W, stronger effect = lower value 1.01 | S. cerevisiae deletion strains, locus YLL041C, strain sdh2, stronger effect = lower value 1.01 | S. cerevisiae deletion strains, locus YLR027C, strain aat2, stronger effect = lower value 1.01 | S. cerevisiae deletion strains, locus YLR039C, strain RIC1, stronger effect = lower value 0.933 | S. cerevisiae deletion strains, locus YLR058C, strain SHM2, stronger effect = lower value 0.984 | S. cerevisiae deletion strains, locus YLR102C, strain apc9, stronger effect = lower value 0.988 | S. cerevisiae deletion strains, locus YLR221C, strain rsa3, stronger effect = lower value 1.02 | S. cerevisiae deletion strains, locus YLR258W, strain gsy2, stronger effect = lower value 1.01 | S. cerevisiae deletion strains, locus YLR262C, strain YPT6 (second series), stronger effect = lower value 1.02 | S. cerevisiae deletion strains, locus YLR262C, strain YPT6, stronger effect = lower value 0.954 | S. cerevisiae deletion strains, locus YLR268W, strain sec22, stronger effect = lower value 1.03 | S. cerevisiae deletion strains, locus YLR320W, strain mms22, stronger effect = lower value 1.02 | S. cerevisiae deletion strains, locus YLR330W, strain CHS5, stronger effect = lower value 0.977 | S. cerevisiae deletion strains, locus YLR342W, strain FKS1 (second series), stronger effect = lower value 1.01 | S. cerevisiae deletion strains, locus YLR342W, strain FKS1, stronger effect = lower value 0.992 | S. cerevisiae deletion strains, locus YLR357W, strain rsc2, stronger effect = lower value 1.03 | S. cerevisiae deletion strains, locus YLR370C, strain arc18, stronger effect = lower value 1.02 | S. cerevisiae deletion strains, locus YLR371W, strain rom2, stronger effect = lower value 0.964 | S. cerevisiae deletion strains, locus YLR384C, strain iki3, stronger effect = lower value 1.01 | S. cerevisiae deletion strains, locus YLR418C, strain cdc73, stronger effect = lower value 1.02 | S. cerevisiae deletion strains, locus YML016C, strain PPZ1, stronger effect = lower value 0.992 | S. cerevisiae deletion strains, locus YML032C, strain rad52, stronger effect = lower value 0.976 | S. cerevisiae deletion strains, locus YML120C, strain ndi1, stronger effect = lower value 1.02 | S. cerevisiae deletion strains, locus YML124C, strain tub3, stronger effect = lower value 0.996 | S. cerevisiae deletion strains, locus YMR058W, strain fet3, stronger effect = lower value 1 | S. cerevisiae deletion strains, locus YMR078C, strain ctf18, stronger effect = lower value 0.998 | S. cerevisiae deletion strains, locus YMR125W, strain sto1, stronger effect = lower value 1 | S. cerevisiae deletion strains, locus YMR129W, stronger effect = lower value 1.02 | S. cerevisiae deletion strains, locus YMR205C, strain PFK2, stronger effect = lower value 1.01 | S. cerevisiae deletion strains, locus YMR223W, strain ubp8, stronger effect = lower value 0.976 | S. cerevisiae deletion strains, locus YMR231W, strain pep5, stronger effect = lower value 1.02 | S. cerevisiae deletion strains, locus YMR263W, strain SAP30, stronger effect = lower value 1.01 | S. cerevisiae deletion strains, locus YMR307W, strain GAS1, stronger effect = lower value 1.06 | S. cerevisiae deletion strains, locus YNL067W, strain RPL9B, stronger effect = lower value 1.02 | S. cerevisiae deletion strains, locus YNL071W, strain lat1, stronger effect = lower value 1.01 | S. cerevisiae deletion strains, locus YNL128W, strain TEP1, stronger effect = lower value 0.992 | S. cerevisiae deletion strains, locus YNL153C, strain GIM3, stronger effect = lower value 1.03 | S. cerevisiae deletion strains, locus YNL209W, strain ssb2, stronger effect = lower value 1 | S. cerevisiae deletion strains, locus YNL233W, strain BNI4, stronger effect = lower value 1.03 | S. cerevisiae deletion strains, locus YNL248C, strain rpa49, stronger effect = lower value 1.02 | S. cerevisiae deletion strains, locus YNL250W, strain rad50, stronger effect = lower value 0.961 | S. cerevisiae deletion strains, locus YNL271C, strain bni1, stronger effect = lower value 0.973 | S. cerevisiae deletion strains, locus YNL298W, strain CLA4, stronger effect = lower value 0.989 | S. cerevisiae deletion strains, locus YNL307C, strain MCK1, stronger effect = lower value 1 | S. cerevisiae deletion strains, locus YNL322C, strain KRE1 (second series), stronger effect = lower value 1.01 | S. cerevisiae deletion strains, locus YNL322C, strain KRE1, stronger effect = lower value 0.984 | S. cerevisiae deletion strains, locus YNR049C, strain mso1, stronger effect = lower value 1.01 | S. cerevisiae deletion strains, locus YNR052C, strain pop2, stronger effect = lower value 0.974 | S. cerevisiae deletion strains, locus YOL006C, strain TOP1, stronger effect = lower value 1.07 | S. cerevisiae deletion strains, locus YOL012C, strain htz1 1.13 | S. cerevisiae deletion strains, locus YOL147C, strain pex11, stronger effect = lower value 0.986 | S. cerevisiae deletion strains, locus YOR001W, strain rrp6, stronger effect = lower value 1.03 | S. cerevisiae deletion strains, locus YOR061W, strain CKA2, stronger effect = lower value 0.991 | S. cerevisiae deletion strains, locus YOR069W, strain VPS5, stronger effect = lower value 0.994 | S. cerevisiae deletion strains, locus YOR070C, strain gyp1, stronger effect = lower value 1.02 | S. cerevisiae deletion strains, locus YOR080W, strain dia2, stronger effect = lower value 1.02 | S. cerevisiae deletion strains, locus YOR083W, strain WHI5, stronger effect = lower value 1 | S. cerevisiae deletion strains, locus YOR106W, strain vam3, stronger effect = lower value 1.01 | S. cerevisiae deletion strains, locus YOR136W, strain idh2, stronger effect = lower value 0.988 | S. cerevisiae deletion strains, locus YOR144C, strain elg1, stronger effect = lower value 0.989 | S. cerevisiae deletion strains, locus YOR184W, strain ser1, stronger effect = lower value 0.971 | S. cerevisiae deletion strains, locus YOR265W, strain rbl2, stronger effect = lower value 1.01 | S. cerevisiae deletion strains, locus YOR270C, strain vph1, stronger effect = lower value 1.04 | S. cerevisiae deletion strains, locus YOR290C, strain snf2, stronger effect = lower value 1.02 | S. cerevisiae deletion strains, locus YOR316C, strain cot1, stronger effect = lower value 0.992 | S. cerevisiae deletion strains, locus YPL051W, strain arl3, stronger effect = lower value 1.01 | S. cerevisiae deletion strains, locus YPL055C, strain LGE1, stronger effect = lower value 1.02 | S. cerevisiae deletion strains, locus YPL078C, strain atp4, stronger effect = lower value 1.02 | S. cerevisiae deletion strains, locus YPL106C, strain sse1, stronger effect = lower value 1.03 | S. cerevisiae deletion strains, locus YPL240C, strain hsp82, stronger effect = lower value 1 | S. cerevisiae deletion strains, locus YPL241C, strain CIN2, stronger effect = lower value 0.993 | S. cerevisiae deletion strains, locus YPR119W, strain clb2, stronger effect = lower value 0.996 | S. cerevisiae deletion strains, locus YPR141C, strain kar3, stronger effect = lower value 0.988 | S. cerevisiae deletion strains, locus YPR163C, strain tif3, stronger effect = lower value 0.983 | S. cerevisiae deletion strains, locus YPR167C, strain met16, stronger effect = lower value 0.985 | S. cerevisiae deletion strains, strain wtn01, stronger effect = lower value 0.999 | S. cerevisiae strains, strain wild type, stronger effect = lower value 0.992
